A selection: hits, their analogues and other compounds. The true share with any hit is near 2%.
ADAM17 inh: ADAM17 inhibitors, primary screen, biochemical, QFRET; Disintegrin and metalloproteinase domain-containing protein 17 (Homo sapiens), P78536; recombinant ADAM17, EDANS/DABCYL FRET peptide cleavage; inhibition, % at 6.95 µM; 0.83% of 370,000 active;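 active = inhibition above the mean of compounds lying between control limits plus 3 SD, set per campaign, cut at about 8.5% in these data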
FAS-TE inh: FAS thioesterase domain inhibitors, primary screen, biochemical, fluorescence intensity, uHTS | inhibition, % at 15 µM | Fatty acid synthase (Homo sapiens), P49327 | 0.67% of 360,000 active | AID 602261, 2012 | recombinant FAS-TE, OMFH fluorogenic substrate, fluorescence endpoint;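 active = compounds whose normalised, plate-corrected inhibition of enzyme fluorescence in the single-dose primary screen is 50% or more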
GC-B act: human GC-B receptor activators, primary screen, HEK293 GC-B cells, cGMP TR-FRET, EC30 CNP | Atrial natriuretic peptide receptor 2 (Homo sapiens), P20594 | 0% at EC30 CNP, 100% saturating CNP | activation, % at 10 µM | 0.11% of 370,000 active | AID 1920062, 2024;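 active = activation at 10 µM reaching about 35% in either raw or pattern-adjusted values, limit read from the data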
ADAM10 inh: human ADAM10 inhibitors, primary screen, biochemical, QFRET, HTS; Disintegrin and metalloproteinase domain-containing protein 10 (Homo sapiens), O14672; recombinant ADAM10, EDANS/DABCYL FRET peptide cleavage, 3 h; inhibition, % at 7 µM; 0.62% of 370,000 active;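 active = inhibition above a per-campaign cutoff equal to the mean of compounds falling between control-based bounds plus 3 SD, cut at about 20% in these data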
GC-A act: GC-A stimulated cGMP production enhancers – HEK293 GC-A cells, cGMP TR-FRET, EC30 ANP, primary screen; AID 1671463, 2021; Atrial natriuretic peptide receptor 1 (Homo sapiens), P16066; 0.14% of 370,000 active; activation, % at 10 µM; 0% at EC30 ANP, 100% saturating ANP; in the data active = activation above about 40%
Target sequence (P16066 whole entry, looked up): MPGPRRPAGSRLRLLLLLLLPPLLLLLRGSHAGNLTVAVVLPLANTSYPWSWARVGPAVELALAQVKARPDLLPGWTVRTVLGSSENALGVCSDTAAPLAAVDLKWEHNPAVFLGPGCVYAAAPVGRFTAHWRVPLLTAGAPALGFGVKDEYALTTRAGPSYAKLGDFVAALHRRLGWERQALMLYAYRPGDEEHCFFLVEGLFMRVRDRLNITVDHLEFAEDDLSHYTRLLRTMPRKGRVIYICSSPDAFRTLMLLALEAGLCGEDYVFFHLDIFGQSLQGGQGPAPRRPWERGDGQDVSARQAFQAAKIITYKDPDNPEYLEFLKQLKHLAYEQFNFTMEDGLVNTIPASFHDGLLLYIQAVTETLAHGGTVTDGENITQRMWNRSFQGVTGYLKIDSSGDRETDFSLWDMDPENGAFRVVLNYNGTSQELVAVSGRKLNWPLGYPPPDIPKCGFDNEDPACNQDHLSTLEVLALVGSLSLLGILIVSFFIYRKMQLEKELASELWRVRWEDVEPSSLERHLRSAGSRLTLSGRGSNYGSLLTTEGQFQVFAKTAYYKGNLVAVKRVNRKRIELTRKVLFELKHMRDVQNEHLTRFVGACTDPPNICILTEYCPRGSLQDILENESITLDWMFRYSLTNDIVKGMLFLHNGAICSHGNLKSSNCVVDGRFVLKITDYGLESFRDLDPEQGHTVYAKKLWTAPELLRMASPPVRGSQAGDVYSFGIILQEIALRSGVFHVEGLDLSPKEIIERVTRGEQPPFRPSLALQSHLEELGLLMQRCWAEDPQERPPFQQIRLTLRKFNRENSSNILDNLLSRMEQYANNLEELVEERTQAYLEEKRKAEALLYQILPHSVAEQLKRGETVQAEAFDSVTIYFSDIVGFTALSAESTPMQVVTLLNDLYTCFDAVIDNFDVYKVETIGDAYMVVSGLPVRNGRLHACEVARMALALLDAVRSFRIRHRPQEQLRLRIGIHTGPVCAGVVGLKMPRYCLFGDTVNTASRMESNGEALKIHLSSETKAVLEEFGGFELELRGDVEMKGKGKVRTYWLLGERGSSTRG
FAS-TE conf: FAS thioesterase domain inhibitors, confirmation, biochemical, fluorescence intensity, single concentration | shares compounds with FAS-TE inh | recombinant FAS-TE, OMFH fluorogenic substrate | inhibition, % at 15 µM | 45% of 2,300 active;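 active = compounds inhibiting the enzyme by at least 50% at 15 µM in any one of the replicates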
Numbers stand for hits; 0 = inactive; - = no result shown.

SMILES	ADAM17 inh	FAS-TE inh	GC-B act	ADAM10 inh	GC-A act	FAS-TE conf
O=C(COc1ccc([N+](=O)[O-])cc1)NCCC1=CCCCC1	0	63	0	0	0	64
Cc1nn(-c2ccc([N+](=O)[O-])cc2)c2c1C(c1cccc(Br)c1)N1C(=N2)C(=O)Nc2ccccc21 (centres undefined)	0	70	0	0	0	0
Cc1cc(C)cc(NC(=O)N2CCN(Cc3nc4ccccc4c(=O)[nH]3)CC2)c1	0	-	0	0	0	-
CC(=O)Nc1ccc(S(=O)(=O)NCCSCc2c(Cl)cccc2Cl)cc1	0	0	0	0	0	-
CCN(CCCNC(=O)c1c(C)cc(=O)oc1C)c1ccccc1	0	0	0	0	0	-
COc1ccc(CNC(=O)COC(=O)CCCOc2ccc(Cl)cc2Cl)cc1	0	0	0	0	0	-
N#Cc1ccc(C(=O)NCC2CCN(C(=O)C(=O)c3cccs3)CC2)cc1	0	-	0	0	0	-
O=C(OC(c1ccccc1)c1nccc2ccccc12)c1cc([N+](=O)[O-])cc([N+](=O)[O-])c1 (centres undefined)	0	50	0	0	0	0
O=C(COC(=O)c1ccc([N+](=O)[O-])o1)Nc1cccc(S(=O)(=O)N2CCCCC2)c1	0	0	0	0	0	-
COc1cccc(NC(=O)COc2c(F)c(F)c(C(F)(F)F)c(F)c2F)c1	0	58.2	0	0	0	36.7
Cc1c(C(=O)OCCOc2ccc(Br)cc2)sc(=S)n1C	0	69	0	0	0	63
CCOC(=O)c1ccc(-c2c(-c3cc(OC)c(OC)c(OC)c3)noc2C)cc1F	0	0	0	0	0	-
COc1cc2c(-c3ccc4[nH]ccc4c3)c(-c3ccc(C#N)cc3)oc(=O)c2cc1OC	0	54.9	0	0	0	0
CCOC(=O)N1CCN(C(=O)C[C@@H]2C(=O)N(Cc3ccc(OC)cc3)/C3=C/CCCCC[C@@]32C(=O)OCC)CC1	0	-	0	0	0	-
O=C(CN1CCOCC1)Nc1ccccc1C(=O)O	0	0	0	0	0	-
NC(=S)N/N=C/c1ccc(-c2ccc(SC(F)F)cc2)o1	0	55	0	0	0	39
COc1ccc2c(c1)C(=O)N1[C@H]3c4cc(Cl)ccc4OC[C@@H]3[C@H](c3ccccc3)[C@]1(C)C(=O)N2	0	64	0	0	0	45
Cc1[nH]c2ccccc2c1/C=N/NC(=O)c1cccc([N+](=O)[O-])c1	0	0	0	0	0	-
CCCCn1c(=NC(=O)c2ccco2)c(C(=O)OCC)cc2c(=O)n3cccc(C)c3nc21	0	56	0	0	0	0
Cc1cc(=O)n2[nH]c(=O)c(N=Nc3ccccc3)c2[nH]1	0	0	0	0	0	-
C/C(C=NNC(=O)c1cc(-c2ccc(Cl)cc2)n[nH]1)=C\c1ccccc1	0	-	0	0	0	-
O=C(CCc1ccccc1)Nc1cccc([N+](=O)[O-])c1	0	0	0	0	0	-
Cc1ccc(-n2[nH]c(C)c(/C=N/Nc3ccc([N+](=O)[O-])cc3[N+](=O)[O-])c2=O)cc1	0	55	0	0	0	55
Cc1ccc(CNC(=O)c2ccc(N3CCC4(CC3)CC(c3ccccc3)=NO4)c(NC(=O)c3ccco3)c2)cc1	0	64	0	0	0	0
COc1ccccc1-n1c(=O)c(C#N)c(-c2ccc([N+](=O)[O-])cc2)c2cc(C(=O)c3ccccc3O)cnc21	0	89	0	0	0	0
SMILES	ADAM17 inh	FAS-TE inh	GC-B act	ADAM10 inh	GC-A act	FAS-TE conf
Cc1cc(C)n(-c2cc(N3CCN(S(=O)(=O)c4ccc(Br)cc4)CC3)ccc2[N+](=O)[O-])n1	0	50.7	0	0	0	0
Cc1ccccc1CS(=O)(=O)c1nnc([C@H](CC(C)C)NC(=O)OC(C)(C)C)o1	0	52	0	0	0	55
CC(C)c1ccc(CSc2ccc(S(=O)(=O)N3CCOCC3)cn2)cc1	0	68.9	0	0	0	36.5
Cc1cc(C)cc(NC(=O)CCNC(=O)c2ccc([N+](=O)[O-])cc2)c1	0	69	0	0	0	0
N#Cc1ccccc1N1CCN(C(=O)C2CCN(c3ncnc4c3sc3cccc(F)c34)CC2)CC1	0	-	0	0	0	-
CC(C)C[C@@H]1COc2cc(N3CCSCC3)ccc2S(=O)(=O)N1C	0	-	0	0	0	-
CC1CCN(c2nc(Cl)nc(Nc3ccc([N+](=O)[O-])cc3)n2)CC1	0	54	0	0	67	0
CCCCOc1nc(N2CCOCC2)nc(C)c1[N+](=O)[O-]	0	0	0	0	0	-
CN(CCOC(=O)CC1C=CCC1)C1CN(Cc2cn(Cc3ccccc3Cl)nn2)S(=O)(=O)C1 (centres undefined)	0	-	0	0	0	-
C#CCN(C[C@H]1[C@H](OC(=O)NCc2ccccc2)[C@H](OC(=O)NCc2ccccc2)C[C@H]2C(=O)N(c3ccccc3)C(=O)[C@@H]12)S(=O)(=O)c1ccc(C)cc1	0	62	0	0	0	0
Cc1ccc(C(=O)Nc2cccc(S(=O)(=O)N3CCCCC3)c2)cc1[N+](=O)[O-]	0	52.9	0	0	0	0
COc1ccc(C(=O)CCS(=O)(=O)c2ccc(F)cc2)cc1OC	0	0	0	0	0	-
COc1ccccc1CNC(=O)c1cc(S(=O)(=O)N2CCN(c3ccccc3)CC2)ccc1Cl	0	65	0	0	0	0
CC(C)(C)c1ccc(CSc2nnc(-c3ccccn3)n2Cc2ccco2)cc1	0	53	0	0	0	0
CC(=O)N1N=C(c2ccc(Br)cc2)CC1c1cccc([N+](=O)[O-])c1 (centres undefined)	0	62.4	0	0	0	48.8
COc1ccc(-c2csc(N3C(=O)C4C5c6ccccc6C(c6ccccc65)[C@@H]4C3=O)n2)cc1 (some centres undefined)	0	59	0	0	0	0
COC(=O)N1C(=O)[C@](c2ccccc2)(C2CCCC2)N1C(=O)OC	0	80	0	0	0	90
CCOC(=O)CN(C(=O)COc1nc(-c2ccccc2)cc(C)c1C#N)c1ccccc1	0	59	0	0	0	0
CCN1C(=O)[C@H]2[C@@H](c3ccc(-c4ccc(Cl)c(Cl)c4)c(OC)c3)N[C@@](Cc3ccccc3)(C(=O)OC)[C@H]2C1=O	0	70	0	0	0	0
O=C1OCCN1C(=O)[C@H]1[C@H](c2ccc(Cl)cc2)C(c2ccc(F)cc2)=NN1c1ccc(Br)cc1	0	88	0	0	0	0
